Laboratory results from the supplement of paper PMC10338343.
± gives the standard deviation.

Legend:
[1] = system: MILI (PIWIL2) piRISC loaded with L1MC piRNA (26 nt); test: pre-steady-state target cleavage rate (min^-1); guide: L1MC piRNA 5'p-UAACUAAAUACUAUGCAAGCUGUAGG; higher = faster piRNA-guided slicing of the target
Procedure, shortened: (§1)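 Cleave-'n-Seq reactions paired 0.1 nM transcribed, DNA-blocked target RNA library with 1 nM active affinity-purified piRISC holding one synthetic guide, plus or minus 500 nM GTSF1 partner protein, in HEPES–potassium acetate buffer at 33 °C for 0–8 or 0–960 min. After sequencing of uncleaved targets and normalisation to depth and weakly complementary targets, the pre-steady-state cleavage rate was taken from a burst-and-steady-state fit. Three trials were pooled, and k3 was capped at 0.0001 min^-1.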

[2] = system: EfPiwi piRISC loaded with L1MC piRNA (26 nt); test: pre-steady-state target cleavage rate (min^-1); auxiliary factor: 500 nM Ephydatia muelleri Gtsf1; guide: L1MC piRNA 5'p-UAACUAAAUACUAUGCAAGCUGUAGG; MIWI and MILI are mouse PIWI proteins and EfPiwi is from a freshwater sponge; tags in brackets are library labels; higher = faster piRNA-guided slicing of the target
Procedure, shortened: as §1

[3] = auxiliary factor: 500 nM mouse GTSF1
[4] = auxiliary factor: none (no GTSF1)

Sequence | pre-steady-state target cleavage rate [1, 3] | pre-steady-state target cleavage rate [1, 4] | pre-steady-state target cleavage rate [2]
UCCUGGAUGAGCUAGCAUACUAUUUAGUUA | 0.0848 ± 0.017 | 0.00398 ± 0.0027 | 0.00286 ± 0.002
UCCUGGAUGAGCUUGCAUAGUAUUUAGUGUA | 0.261 ± 0.041 | 0.00591 ± 0.0031 | 0.00866 ± 0.0031
UCCUGGAACAGCUAGCAAAGUAUUUAGUUA | 0.11 ± 0.013 | 0.00729 ± 0.002 | 0.00366 ± 0.0025
UCCUGGAACAGGUUGCAUAGUAUAUAGUUA | 0.211 ± 0.023 | 0.00891 ± 0.0023 | 0.0101 ± 0.0045
UCCUGCUACAGCUUGCAUAGUAUUAAGUUA | 0.245 ± 0.028 | 0.0047 ± 0.0024 | 0.0064 ± 0.0019
UCCUGCUACAGCUUGCUAGUAUUUAGUUA | 0.0195 ± 0.0079 | 0.00519 ± 0.002 | 0.00473 ± 0.0031
UCCUGGAACUGCUUGCAUAGUAUUUAGUAA | 0.171 ± 0.015 | 0.00419 ± 0.0025 | 0.00308 ± 0.0023
UCCUGGUACUGCUUGCAAAGUAUUUAGUUA | 0.0806 ± 0.01 | 0.00779 ± 0.0021 | 0.0752 ± 0.027
UCCUCCUACAGCUUGCAUACUAUUUAGUUA | 0.088 ± 0.013 | 0.00383 ± 0.0021 | 0.00904 ± 0.0032
UCCUGGAUCAGCUUGCAUAGUAUUUGAGUUA | 0.222 ± 0.036 | 0.00502 ± 0.0022 | 0.00696 ± 0.0028
UCCUCCUACAGCUGCAUAGUAUUUAGUUA | 0.275 ± 0.018 | 0.00792 ± 0.0023 | 0.0884 ± 0.026
UCCUGGAUGUGCAUGCAUAGUAUUUAGAAA | 0.0733 ± 0.013 | 0.00295 ± 0.0029 | 0.00304 ± 0.0022
UCCUGGUACAGCUUGCAUAGUAGUUUAGUUA | 0.217 ± 0.028 | 0.00833 ± 0.003 | 0.0074 ± 0.0029
UCCUCCUUCAGCUUGCAUACUAUUUAGUUA | 0.0786 ± 0.013 | 0.00296 ± 0.0027 | 0.00784 ± 0.0025
UCCUGGUUGAGCUUGCAUAGUAUUUAGUUA | 0.179 ± 0.017 | 0.0113 ± 0.0033 | 0.0176 ± 0.0053
UCCUCCUACAGCUAGGAUAGUAUUUAGUUA | 0.276 ± 0.015 | 0.00685 ± 0.0019 | 0.0581 ± 0.014
UCCUGGUACAGCUUGCAUAGUAUUUAGUUC [g2:g24:cont:t1C] | 0.3 ± 0.016 | 0.0117 ± 0.0049 | 0.0096 ± 0.0039
UCCUGGAACAGCUUGCAUAGUAUUGUAGUUA | 0.151 ± 0.02 | 0.00351 ± 0.0026 | 0.00741 ± 0.0027
UCCUGCUACAGGUUGCAUAGUAUUAAGUUA | 0.208 ± 0.034 | 0.00616 ± 0.0022 | 0.00526 ± 0.0024
UCCUCCUUGAGCUUGCAUAGUAUUUAGUUA | 0.216 ± 0.018 | 0.0051 ± 0.0021 | 0.0223 ± 0.0062
UCCUGGAACAGCUUGCACAGUAUUUAGUUA | 0.169 ± 0.014 | 0.0128 ± 0.003 | 0.0589 ± 0.015
UCCUGCAUGAGCUUGCAUAGUAUUUAGUAA | 0.234 ± 0.024 | 0.00554 ± 0.0022 | 0.0061 ± 0.0025
UCCUGGUACAGCUUGCAUAGUAUAUUAGUUA | 0.26 ± 0.039 | 0.0117 ± 0.0038 | 0.00489 ± 0.0026
UCCUCCUUCAGCUUGCAUAGUAUUUAGUUA | 0.297 ± 0.019 | 0.0116 ± 0.0026 | 0.158 ± 0.041
UCCUCGUACAGGUUGCAUAGUAUUUAGUUA | 0.249 ± 0.01 | 0.00988 ± 0.0022 | 0.0399 ± 0.0088
